Data on 35 molecules can be found in PubChem BioAssay (NCATS).

Values joined by “and” are separate entries in the source; they are usually repeats but may differ in a detail not shown here. Equal entries are not always repeated. Inconclusive results are not listed. The source holds several records for some structures; these can differ, active in one and inactive in another. Active and inactive are the calls of the source. Unless noted, calls come from the whole dose curve; as a rule, active = well fitted curve in the direction sought with a large enough effect; inconclusive = small, poorly fitted or top-dose-only effect, or another doubt; inactive = no such curve, though single readings can be large; an effect the other way counts as inactive or inconclusive.

The target in test [1] is Alpha-galactosidase A (Homo sapiens) (UniProt P06280). The experiment in a line: Counterscreen for Glucocerebrosidase Inhibitors: qHTS Assay for Human alpha-Galactosidase at pH 4.5 (AID 992). In a few lines: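 Human enzyme (2 nM) with 80 uM 4-methylumbelliferyl alpha-D-galactopyranoside in 50 mM citric acid, 0.005% Tween-20, pH 4.5, 20 min at room temperature. Compounds 0.7 nM–77 uM; fluorescence Ex 365/Em 440 after pH 10 stop; AC50 from Hill fits.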
On the technique in general: The purpose of a counterscreen is to sort out artefacts and off-target activity.

Test [2] has as its target alpha-glucosidase (Oryza sativa, rice) (UniProt Q653V4). The test is described as follows: Counterscreen for Glucocerebrosidase Inhibitors: qHTS Assay for Rice alpha-Glucosidase at pH 5.0 (AID 997). The method in brief:
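Rice alpha-glucosidase (4 nM final) with 400 uM 4-methylumbelliferyl-alpha-D-glucopyranoside in citrate buffer pH 5.0, 20 min at room temperature, stopped at pH 10; fluorescence 365/440 nm, compounds 0.7 nM–77 uM, AC50 from Hill fits.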

The target of test [3] is Alpha-galactosidase (Coffea arabica) (UniProt Q42656). The experiment in a line: Counterscreen for Glucocerebrosidase Inhibitors: qHTS Assay for Coffee Bean alpha-Galactosidase at pH 5.9 (AID 998). In a few lines:
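Green coffee bean enzyme (2 nM final) was incubated with compounds (0.7 nM–77 uM) and 4-methylumbelliferyl alpha-D-galactopyranoside (80 uM) in citrate buffer pH 5.9, 20 min at room temperature. High-pH stop; fluorescence 365/440 nm; AC50 from Hill fits.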

Test [4] in a line: Validation of Assay for Modulators of Lamin A Splicing (AID 1459; active = well fitted curve in the direction sought with a large enough effect in the signal ratio; the % refers to the signal ratio;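 note: cells exposed to compound for two days before reading; ratio rise marks activators and ratio drop marks inhibitors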). The method in brief: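 S3 HeLa cells stably expressing a lamin A-EGFP splicing minigene and DsRed2 were seeded at 600 cells/well in Opti-MEM with 2% FBS, pin-dosed, and incubated 48 hrs at 37 °C, 5% CO2. Laser-scanning cytometry (488 nm) gave GFP/RFP total intensity ratio.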
A short description of test [5]: Cell Viability - LYMP2-018 (AID 985).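 Note: compound exposure lasted 24 hr at 37 °C; nearly all actives have a fitted effect of over 50% in size.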 Note: potency is the fitted concentration of half-maximal effect. The method in brief: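 Acute cytotoxicity is scored as a concentration-dependent drop in intracellular ATP after 24 hr exposure of the lymphoblastoid line in complete culture medium, measured by luciferase luminescence. Potency is expressed as AC50 from Hill modelling.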
A short description of test [6]: Cell Viability - LYMP2-022 (AID 987). Note: nearly all actives have a fitted effect of over 55% in size. Note: potency is the fitted concentration of half-maximal effect. The method in brief: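 Acute toxicity in a human lymphoblastoid line is scored as decreased intracellular ATP after 24 hr compound treatment at 37 C. ATP is measured by CellTiter-Glo luminescence; curves are fitted with the Hill equation to give AC50.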
A short description of test [7]: Cell Viability - LYMP2-024 (AID 988). Note: nearly all actives have a fitted effect of over 60% in size. Note: potency is the fitted concentration of half-maximal effect. The text has this:
NIH Chemical Genomics Center [NCGC]
NIH Molecular Libraries Screening Centers Network [MLSCN]
National Institutes of Environmental Health Sciences [NIEHS]
National Toxicology Program [NTP]
We have developed a 1536-well cell-based assay for quantitative high throughput screening (qHTS) against a number of cell lines to determine in vitro cytotoxicity of small molecules. This particular assay uses a human lymphoblastoid cell line (LYMP2-024) purchased from Coriell Institute for Medical Research.
NCGC Assay Protocol Summary:
The CellTiter-Glo luminescent cell viability assay (Promega) is a homogeneous method to measure the number of viable cells in culture. The end point readout of this assay is based on quantitation of intracellular ATP, an indicator of metabolic activity, using the luciferase reaction. Luciferase catalyzes the oxidation of beetle Luciferin to oxyluciferin and light in the presence of ATP. The luminescent signal is proportional to amount of ATP present.
Using the CellTiter-Glo luminescent cell viability assay, the amount of cellular ATP was measured in the lymphoblastoid cell line with complete culture medium following compound treatment for 24 hours. The assay was performed in opaque white Kalypsys 1536-well plates. In the screen, tetraoctylammonium bromide was used as positive control. Library compounds were measured for their ability to cause acute toxicity in the cell line, as reflected by a decrease in intracellular ATP levels, in a concentration-dependent manner. […] AC50 values were determined from concentration-response data modeled with the standard Hill equation.
qHTS protocol for CellTiter Glo lymphoblastoid cellular assay
[Step] [Parameter] [Value] [Description]
1. Reagent; 5 uL; 2500 lymphoblastoid cells/well
2. Time; 5 hr; 37 C incubation
4. Controls; 23 nL; Tetraoctylammonium bromide 6.4pM to 92 uM
5. Time; 24 hr; 37 C incubation
6. Reagent; 5 uL; CellTiter Glo reagent
7. Time; 30 min; Room Temperature
8. Detection; Luminescence; Viewlux plate reader
Keywords: cell viability, cytotoxicity, lymphoblastoid cell line, luminescence, NTPHTS, NTPHTS_NCGC, NIEHS, DSSTox, MLSMR, MLSCN, NIH Roadmap, qHTS, NCGC

The nature of test [8]: Cell Viability - LYMP2-026 (AID 989).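 Note: cells exposed to compound for 24 h at 37 °C; nearly all actives have a fitted effect of over 50% in size.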 Note: potency is the fitted concentration of half-maximal effect. In a few lines:
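Concentration-dependent loss of intracellular ATP in human lymphoblastoid cells after 24 hr at 37 C, quantified by luciferase luminescence. AC50 derived from standard Hill equation.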

Test [9] in a line: Cell Viability - LYMP1-002 - Assay at 24 hr (AID 993). Note: potency is the fitted concentration of half-maximal effect. In a few lines: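 qHTS, LYMP1-002 lymphoblastoid, 24 h cpd, 37 C, CellTiter-Glo ATP luminescence; AC50 via Hill eq.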
A short description of test [10]: Cell Viability - LYMP1-002 - Assay at 40 hr (AID 994). Note: nearly all actives have a fitted effect of over 60% in size. Note: potency is the fitted concentration of half-maximal effect. In a few lines:
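Viability in the human lymphoblastoid line was measured as intracellular ATP via CellTiter-Glo after 40 hr compound exposure. Tetraoctylammonium bromide served as positive control.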

Alpha-galactosidase A (Homo sapiens), sequence (P06280 whole entry, looked up): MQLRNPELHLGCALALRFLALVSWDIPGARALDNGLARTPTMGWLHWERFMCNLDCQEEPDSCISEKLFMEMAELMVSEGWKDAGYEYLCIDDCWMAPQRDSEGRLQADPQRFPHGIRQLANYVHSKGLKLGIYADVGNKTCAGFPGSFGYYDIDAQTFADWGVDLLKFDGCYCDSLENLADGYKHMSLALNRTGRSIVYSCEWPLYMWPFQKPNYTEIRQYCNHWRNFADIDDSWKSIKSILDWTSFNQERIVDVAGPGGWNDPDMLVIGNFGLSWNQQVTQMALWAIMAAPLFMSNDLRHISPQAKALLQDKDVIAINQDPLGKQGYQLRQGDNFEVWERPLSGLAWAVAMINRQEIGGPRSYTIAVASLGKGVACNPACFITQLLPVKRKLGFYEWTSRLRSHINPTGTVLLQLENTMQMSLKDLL
Alpha-galactosidase (Coffea arabica), sequence (Q42656 whole entry, looked up): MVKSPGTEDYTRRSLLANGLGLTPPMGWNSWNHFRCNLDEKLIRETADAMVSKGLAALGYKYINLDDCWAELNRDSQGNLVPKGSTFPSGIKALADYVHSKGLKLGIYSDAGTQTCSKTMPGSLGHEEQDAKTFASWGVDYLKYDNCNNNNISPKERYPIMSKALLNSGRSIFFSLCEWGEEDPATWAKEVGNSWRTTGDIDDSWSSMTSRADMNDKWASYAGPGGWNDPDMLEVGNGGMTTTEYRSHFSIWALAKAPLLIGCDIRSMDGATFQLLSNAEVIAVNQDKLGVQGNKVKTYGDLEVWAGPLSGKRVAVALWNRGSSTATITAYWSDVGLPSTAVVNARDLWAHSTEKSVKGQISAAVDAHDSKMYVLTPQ

Consider `C[C@H](N)[C@H](O)c1ccc(O)c(O)c1`, for which the call in [1] and in test [2] was inactive.

As to `Oc1ccc(O)cc1`, the molecule was classed as inactive in test [3].

With `CCCCCCCCC(=O)NCc1ccc(O)c(OC)c1`, the molecule was called inactive in [1], in test [2] and in test [4].

As to `Cc1cc(C(C)(C)C)cc(C)c1CC1=NCCN1`, the molecule was called inactive in test [3].

With `CC(C)(C)c1ccc(C(O)CCCN2CCC(C(O)(c3ccccc3)c3ccccc3)CC2)cc1` (stereo not given), in test [3], the molecule was called inactive.

Consider `O=C(CCl)c1ccc(Cl)cc1Cl`, for which the Potency in [5] is 3.16 µM (active); in test [6], 2 µM (active); in test [7] it was 2.51 µM (active); in test [8], 6.31 µM (active); in test [9], 15.8 µM (active); in test [10] it was 25.1 µM (active).

For the molecule `COC(=O)C1=CCCN(C)C1`, the outcome in [1], in test [2] and in test [3] was inactive.

With `Cc1ccc(C(=O)Nc2ccc(S(=O)(=O)O)c3cc(S(=O)(=O)O)cc(S(=O)(=O)O)c23)cc1NC(=O)c1cccc(NC(=O)Nc2cccc(C(=O)Nc3cc(C(=O)Nc4ccc(S(=O)(=O)O)c5cc(S(=O)(=O)O)cc(S(=O)(=O)O)c45)ccc3C)c2)c1`, the call in [3] was inactive.

In the case of `CCCOc1ccccc1-c1nc2n[nH]nc2c(=O)[nH]1`, in test [3], the molecule was classed as inactive.

In the case of `c1ccc2nc(N3CCNCC3)ccc2c1`, the result in test [1], in [2] and in test [3] was inactive.

Turning to `Clc1ccccc1C(c1ccccc1)(c1ccccc1)n1ccnc1`, in test [3], the result was inactive.

Consider `COP(=O)(OC)OC=C(Cl)Cl`, for which the Potency result in test [5], in [6], in [7], in test [8] and in test [9] was “inactive” throughout. The Potency in test [10] is 12.6 µM (active) and inactive.

Turning to `C[C@@H]1C[C@@H]([C@H](O)CC2CC(=O)NC(=O)C2)C(=O)[C@@H](C)C1`, the Potency in test [5] is 1 µM (active); in test [6] it was 794 nM (active) and 1 µM (active); in [7], 0.794 µM (active); in test [8] it was 1 µM (active); in [10], 1.26 µM (active) and inactive. Also, in test [9], the Potency result is “inactive”.

On to `CN1CCC(=C2c3ccccc3CC(=O)c3sccc32)CC1`, for which the call in test [3] was inactive.

With `C[n+]1cc2c3c(ccc2c2ccc4cc5c(cc4c21)OCO5)OCO3`, the molecule was called inactive in test [3].

For `C[C@]12CC[C@@H]3c4ccc(O)cc4CC[C@H]3[C@@H]1CCC2=O`, in test [3], the result was inactive.

Take `CCCC(C(=O)OCCN(CC)CC)(c1ccccc1)c1ccccc1`: in [3], the call was inactive.

On to `CC[n+]1c(-c2ccccc2)c2cc(N)ccc2c2ccc(N)cc21`, for which the Potency in test [5] is 10 µM (active); in [6], 7.94 µM (active); in test [7] it was 12.6 µM (active); in test [8] it was 15.8 µM (active); in [9], 31.6 µM (active); in [10], 31.6 µM (active).

`CNC(=O)Oc1cccc2ccccc12`: the Potency entry in test [5], in [6], in test [7], in test [8], in test [9] and in [10] was “inactive” throughout.

For `CCCCCCCCCCCC[N+](C)(C)CCOc1ccccc1`, the Potency in [5] was 39.8 µM (active); in [6], 39.8 µM (active); in [7], 39.8 µM (active); in test [8], 39.8 µM (active); in test [9], 7.94 µM (active); in [10] it was 31.6 µM (active).

With `CCOC(=O)Nc1ccc(NCc2ccc(F)cc2)nc1N`, in test [3], the outcome was inactive.

Consider `COC(=O)C1=C(C)NC(C)=C(C(=O)OC)C1c1ccccc1[N+](=O)[O-]`, for which the Potency in test [6] was 50.1 µM (active); in [7], 39.8 µM (active); in test [9] it was 50.1 µM (active); in test [10] it was 39.8 µM (active). Moreover, in [3], the result was inactive.

On to `O=C(O)c1nn(Cc2ccc(Cl)cc2Cl)c2ccccc12`, for which the outcome in [1], in test [2], in test [3] and in [4] was inactive.

As to `Oc1ccc(Cl)cc1Sc1cc(Cl)ccc1O`, the figures for the Potency in [5] and in [10] were 39.8 µM (active) and 50.1 µM (active), respectively.

`COc1ccccc1N1CCN(CCCNc2cc(=O)n(C)c(=O)n2C)CC1`: the result in test [3] was inactive.

Consider `CC(N)C(=O)OC(C)(C)Cc1ccc(Cl)cc1` (stereo not given), for which, in test [4], the molecule was called inactive.

Consider `CC1=C(CC(=O)O)c2cc(F)ccc2/C1=C\c1ccc(S(C)=O)cc1` (stereo not given), for which the molecule was classed as inactive in test [3].

With `Oc1c(Br)cc(Br)cc1Br`, the Potency entry in [5], in [6], in test [7], in [8], in [9] and in [10] was “inactive” in each case.

Regarding `CN(C)CCCN1c2ccccc2Sc2ccccc21`, the call in [3] was inactive.

`C[C@]12CCC(=O)C=C1CC[C@@H]1[C@@H]2CC[C@@]2(C)[C@H]1CC[C@]2(O)C(=O)CO`: in test [3], the molecule was called inactive.

Consider `Cc1ccc(=O)n(-c2ccccc2)c1`, for which, in [3], the result was inactive.

For the molecule `NC(=O)CN1CCCC1=O`, the outcome in [1], in test [2] and in test [3] was inactive.

On to `CN(C)C(=S)SSC(=S)N(C)C`, for which the Potency in test [5] was 0.199 µM (active); in [6] it was 0.158 µM (active); in [7], 0.251 µM (active); in test [9], 0.316 µM (active); in test [10], 3.98 µM (active).

On to `COc1ccc(C(=O)N2CCCC2=O)cc1`, for which the outcome in test [1], in [2] and in test [3] was inactive.

For the molecule `CN1[C@@H]2CC[C@H]1CC(OC(=O)c1cc(Cl)cc(Cl)c1)C2` (stereo not given in full), the outcome in test [1], in test [2] and in test [3] was inactive.
